In all, about 5,500 compounds went through this assay and about 2,000 (36%) were called active. Not shown: some 18% with an inconclusive outcome. Cut-off read from the data, not from the text of the source: active = normalized growth mostly below about 0.91 (no sharp cut-off); inconclusive = no clear call, values can overlap the other calls; inactive = mostly above about 0.92. The list shows a part of the results.
Experiment: chemical genetic growth profiling, strain panel (AID 1159580);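 note: tested at 20 µM; growth read once vehicle control cultures reached saturation at 30 °C; 1 = growth at the plate median or of vehicle wells; lower values mean less growth of the strain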
Settings: growth OD

Measured: normalized growth

CC(=O)S[C@@H]1CC2=CC(=O)CC[C@]2(C)[C@H]2CC[C@@]3(C)[C@@H](CC[C@@]34CCC(=O)O4)C12 (stereo not given in full)
inactive: S. cerevisiae deletion strains, locus YJR043C, strain POL32, hits give low values 1.01 | S. cerevisiae deletion strains, locus YJR066W, strain TOR1, hits give low values 0.981 | S. cerevisiae deletion strains, locus YJR075W, strain HOC1, hits give low values 1.01 | S. cerevisiae deletion strains, locus YKL009W, strain mrt4, hits give low values 1.01 | S. cerevisiae deletion strains, locus YKL068W, hits give low values 1.01 | S. cerevisiae deletion strains, locus YKL085W, strain MDH1 (second series), hits give low values 1.01 | S. cerevisiae deletion strains, locus YKL085W, strain MDH1, hits give low values 1.01 | S. cerevisiae deletion strains, locus YKL160W, strain elf1, hits give low values 1.03 | S. cerevisiae deletion strains, locus YKL190W, strain CNB1, hits give low values 0.995 | S. cerevisiae deletion strains, locus YKR001C, strain vps1, hits give low values 1.03 | S. cerevisiae deletion strains, locus YKR026C, strain gcn3, hits give low values 1.01 | S. cerevisiae deletion strains, locus YKR091W, strain srl3, hits give low values 1.01 | S. cerevisiae deletion strains, locus YLL001W, strain dnm1, hits give low values 1.05 | S. cerevisiae deletion strains, locus YLL026W, hits give low values 1.01 | S. cerevisiae deletion strains, locus YLL041C, strain sdh2, hits give low values 1.01 | S. cerevisiae deletion strains, locus YLR027C, strain aat2, hits give low values 1.02 | S. cerevisiae deletion strains, locus YLR039C, strain RIC1, hits give low values 1.02 | S. cerevisiae deletion strains, locus YLR058C, strain SHM2, hits give low values 1 | S. cerevisiae deletion strains, locus YLR102C, strain apc9, hits give low values 1.02 | S. cerevisiae deletion strains, locus YLR113W, strain HOG1, hits give low values 1.03 | S. cerevisiae deletion strains, locus YLR221C, strain rsa3, hits give low values 0.984 | S. cerevisiae deletion strains, locus YLR258W, strain gsy2, hits give low values 0.997 | S. cerevisiae deletion strains, locus YLR262C, strain YPT6 (second series), hits give low values 1.03 | S. cerevisiae deletion strains, locus YLR262C, strain YPT6, hits give low values 1.04 | S. cerevisiae deletion strains, locus YLR268W, strain sec22, hits give low values 1.03 | S. cerevisiae deletion strains, locus YLR320W, strain mms22, hits give low values 0.975 | S. cerevisiae deletion strains, locus YLR330W, strain CHS5, hits give low values 1.01 | S. cerevisiae deletion strains, locus YLR342W, strain FKS1 (second series), hits give low values 1 | S. cerevisiae deletion strains, locus YLR342W, strain FKS1, hits give low values 1.05 | S. cerevisiae deletion strains, locus YLR357W, strain rsc2, hits give low values 1.06 | S. cerevisiae deletion strains, locus YLR370C, strain arc18, hits give low values 1.02 | S. cerevisiae deletion strains, locus YLR371W, strain rom2, hits give low values 1.03 | S. cerevisiae deletion strains, locus YLR384C, strain iki3, hits give low values 1.01 | S. cerevisiae deletion strains, locus YLR418C, strain cdc73, hits give low values 1.03 | S. cerevisiae deletion strains, locus YML016C, strain PPZ1, hits give low values 1 | S. cerevisiae deletion strains, locus YML032C, strain rad52, hits give low values 1.02 | S. cerevisiae deletion strains, locus YML120C, strain ndi1, hits give low values 1.02 | S. cerevisiae deletion strains, locus YML124C, strain tub3, hits give low values 1.04 | S. cerevisiae deletion strains, locus YMR058W, strain fet3, hits give low values 1.01 | S. cerevisiae deletion strains, locus YMR078C, strain ctf18, hits give low values 1.03 | S. cerevisiae deletion strains, locus YMR125W, strain sto1, hits give low values 1.01 | S. cerevisiae deletion strains, locus YMR129W, hits give low values 1.01 | S. cerevisiae deletion strains, locus YMR205C, strain PFK2, hits give low values 1.02 | S. cerevisiae deletion strains, locus YMR223W, strain ubp8, hits give low values 1.03 | S. cerevisiae deletion strains, locus YMR231W, strain pep5, hits give low values 1.01 | S. cerevisiae deletion strains, locus YMR307W, strain GAS1, hits give low values 0.999 | S. cerevisiae deletion strains, locus YNL067W, strain RPL9B, hits give low values 1.01 | S. cerevisiae deletion strains, locus YNL071W, strain lat1, hits give low values 1.01 | S. cerevisiae deletion strains, locus YNL183C, strain NPR1, hits give low values 0.977 | S. cerevisiae deletion strains, locus YNL209W, strain ssb2, hits give low values 1.01 | S. cerevisiae deletion strains, locus YNL233W, strain BNI4, hits give low values 1.01 | S. cerevisiae deletion strains, locus YNL248C, strain rpa49, hits give low values 0.97 | S. cerevisiae deletion strains, locus YNL250W, strain rad50, hits give low values 1.02 | S. cerevisiae deletion strains, locus YNL271C, strain bni1, hits give low values 1.04 | S. cerevisiae deletion strains, locus YNL298W, strain CLA4, hits give low values 1.04 | S. cerevisiae deletion strains, locus YNL307C, strain MCK1, hits give low values 1.04 | S. cerevisiae deletion strains, locus YNL322C, strain KRE1 (second series), hits give low values 1 | S. cerevisiae deletion strains, locus YNL322C, strain KRE1, hits give low values 1 | S. cerevisiae deletion strains, locus YNR049C, strain mso1, hits give low values 1.01 | S. cerevisiae deletion strains, locus YNR052C, strain pop2, hits give low values 1.02 | S. cerevisiae deletion strains, locus YOL006C, strain TOP1, hits give low values 0.994 | S. cerevisiae deletion strains, locus YOL012C, strain htz1 1.16 | S. cerevisiae deletion strains, locus YOL147C, strain pex11, hits give low values 1.02 | S. cerevisiae deletion strains, locus YOR001W, strain rrp6, hits give low values 1.03 | S. cerevisiae deletion strains, locus YOR061W, strain CKA2, hits give low values 1 | S. cerevisiae deletion strains, locus YOR069W, strain VPS5, hits give low values 1 | S. cerevisiae deletion strains, locus YOR070C, strain gyp1, hits give low values 0.996 | S. cerevisiae deletion strains, locus YOR080W, strain dia2, hits give low values 1.03 | S. cerevisiae deletion strains, locus YOR083W, strain WHI5, hits give low values 1 | S. cerevisiae deletion strains, locus YOR106W, strain vam3, hits give low values 1.04 | S. cerevisiae deletion strains, locus YOR136W, strain idh2, hits give low values 1.03 | S. cerevisiae deletion strains, locus YOR144C, strain elg1, hits give low values 1.01 | S. cerevisiae deletion strains, locus YOR184W, strain ser1, hits give low values 1.03 | S. cerevisiae deletion strains, locus YOR231W, strain MKK1, hits give low values 1.02 | S. cerevisiae deletion strains, locus YOR265W, strain rbl2, hits give low values 1.01 | S. cerevisiae deletion strains, locus YOR270C, strain vph1, hits give low values 0.968 | S. cerevisiae deletion strains, locus YOR290C, strain snf2, hits give low values 0.977 | S. cerevisiae deletion strains, locus YOR316C, strain cot1, hits give low values 1.03 | S. cerevisiae deletion strains, locus YPL051W, strain arl3, hits give low values 1.01 | S. cerevisiae deletion strains, locus YPL078C, strain atp4, hits give low values 1.04 | S. cerevisiae deletion strains, locus YPL106C, strain sse1, hits give low values 0.985 | S. cerevisiae deletion strains, locus YPL240C, strain hsp82, hits give low values 1 | S. cerevisiae deletion strains, locus YPL241C, strain CIN2, hits give low values 1 | S. cerevisiae deletion strains, locus YPL256C, strain CLN2, hits give low values 1.09 | S. cerevisiae deletion strains, locus YPR119W, strain clb2, hits give low values 1.03 | S. cerevisiae deletion strains, locus YPR141C, strain kar3, hits give low values 1.03 | S. cerevisiae deletion strains, locus YPR163C, strain tif3, hits give low values 1.04 | S. cerevisiae deletion strains, locus YPR167C, strain met16, hits give low values 1.03 | S. cerevisiae deletion strains, strain wtn01, hits give low values 1.03 | S. cerevisiae strains, strain wild type, hits give low values 1

From PubChem BioAssay AID1159580 (chemical genetic matrix, 2015)
